# Reference: PubChem BioAssay
# Values joined by “and” are separate entries in the source; they are usually repeats but may differ in a detail not shown here. Equal values may be shown once. Records with an inconclusive call do not appear. For some of these results: Measured potencies and affinities stand elsewhere. The source holds several records for some structures; these can differ, active in one and inactive in another. Active and inactive are the calls of the source.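 How the source made its calls, unless noted: active means compounds killing one labelled cell type while sparing the other, by normalised counts and ratio limits, not self-fluorescent; inactive means the rest.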
# How the values were obtained:
# [1] = EMT-state selective cytotoxicity in co-culture – imaging, PC-3E GFP, TEM4-18 mCherry, primary screen (AID 1345086); details: PC-3E GFP / TEM4-18 mCherry co-culture, imaging cell counts, at 1 µM; for red/green cell ratio (normalised): actives lie on both sides, counts scaled to control wells, 1 = unselective;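 on all read-outs here: cells exposed to compound for 72 h before imaging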;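 on red/green cell ratio (normalised): normalised mesenchymal count divided by normalised epithelial count so high means epithelial killing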
# [2] = compounds altering circadian rhythm period length – cell-based, LOPAC library, luminescence reporter (AID 2774; call rule not given here;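 further: values are relative to mean of DMSO wells on each plate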); details: circadian reporter cells, at 7 µM, actives lie on both sides
# [3] = test system: Hepatitis C virus NS3 helicase; assay: blockers of NS3h binding to ssDNA – biochemical, fluorescence polarization, LOPAC1280 library, primary screen (AID 687035; in the data active means inhibition above about 37%); details: Purified HCV NS3 helicase, Cy5-dT15 ssDNA binding fluorescence polarization; stronger effect = higher value; concentration not given here
# [4] = compounds altering Cy5-DNA-NS3h complex signal – biochemical, LOPAC1280, artefact control for HCV NS3 helicase inhibitor project (AID 687037; call rule not given here); details: Cy5-DNA-NS3h complex fluorescence interference counterscreen
# [5] = test system: Aerobactin synthetase IucA (Klebsiella pneumoniae); assay: inhibition of K. pneumoniae IucA enzyme – biochemical, Tocris library, absorbance (AID 1345561; call rule not given here;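 further: 100% = enzyme without compound and 0% = no enzyme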); details: purified IucA enzyme assay, absorbance (OD) read-out; stronger effect = lower value;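 tested at 8 µM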
# [6] = viability loss with induced miR-34 in A549 – imaging, A549 dox-inducible miR-34, nuclei and caspase counts, primary screen (AID 1347080;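 active means compounds whose cell count with miR-34 switched on is under 0.7 times the count with it off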); details: A549 miR-34 inducible, Hoechst nuclei count, 48 h
# [7] = galactose survival enhancers in mitochondrial complex I cybrids – cell-based, galactose medium, ATP luminescence, primary screen (AID 1645843;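 active means z-score of at least 1.8 in each of two replicates, scored against plate mean and spread of sample wells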;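 further: positive z means more ATP and so rescue of galactose-driven cybrid death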); details: complex I mutant cybrid cells, 72 h, stronger effect = higher value
# [8] = yeast 75Q aggregation reduction – 75Q-TubU reporter (AID 1593); details: Yeast 75Q polyglutamine aggregation reporter
# [9] = restoration of touch response, mutant HTT neurons – whole organism, C. elegans mechanosensory neurons, N-terminal huntingtin (AID 1599); details: C. elegans polyQ-huntingtin mechanosensory neurons, stronger effect = higher value
# [10] = blockers of cytochrome c efflux from mitochondria – biochemical, purified mitochondria (AID 1603); details: stronger effect = lower value;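 further: mouse liver mitochondria challenged with calcium chloride; signal normalized to the plate average as 100%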
# [11] = polyglutamine aggregate formation blockers (AID 1604); details: polyglutamine-induced protein aggregation inhibition assay; stronger effect = higher value; tested at 2.5 µM
# [12] = glutamate transport activators, MN-1 cells, MN-1 cell line (AID 1612); details: MN-1 motor neuron cells, stronger effect = higher value;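 further: tested at 1 µM final; 0% = mean of DMSO vehicle wells on each plate; positive means more glutamate uptake than control and negative means less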
# [13] = 75Q-TubH aggregate inhibition, S. cerevisiae, yeast (AID 1616); details: S. cerevisiae 75Q-TubH polyglutamine aggregation suppression; stronger effect = higher value
# [14] = chitosan synthesis blockers in C. neoformans – flow cytometry, Cibacron Brilliant Red staining (AID 1347148; call rule not given here;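 further: compound exposure lasted three days at 37 degrees C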); details: Cryptococcus neoformans chitosan, stronger effect = lower value; at 10 µM unless noted
# [15] = viability loss in pontine glioma line – cell-based, JHH-DIPG-1, MIPE4.0, CellTiter-Glo, qHTS, dose response (AID 1347062; cut-off not given, nearly all actives have AC50 up to about 27 µM); details: JHH-DIPG-1 viability, CellTiter-Glo ATP luminescence
# [16] = viability loss in pontine glioma line – cell-based, SU-DIPG-IV, MIPE4.0, CellTiter-Glo, qHTS, dose response (AID 1347063; cut-off not given, nearly all actives have AC50 up to about 30 µM;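 further: compound exposure lasted 48 hours before the viability readout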); details: CellTiter-Glo ATP luminescence
# [17] = growth inhibition of DIPG cells – cell-based, MIPE4.0 library, CellTiter-Glo luminescence, qHTS (AID 1347066; cut-off not given, nearly all actives have AC50 up to about 30 µM;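 further: cells exposed to compound for 48 hours before readout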); details: SU-DIPG-VI viability, CellTiter-Glo ATP luminescence
# [18] = molecular target: Mitogen-activated protein kinase 7 (Homo sapiens) (UniProt Q13164); assay: Gal4-ERK5 driven luciferase induction – cell-based, HTS, primary screen (AID 1508626;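 active means luciferase signal above three times the same-plate solvent-only control wells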;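 further: luciferase driven by Gal4-ERK5 fusion binding five Gal4 sites before minimal TATA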); details: HeLa Gal4-ERK5 transactivation, 18 h, at 5 µM, stronger effect = higher value
# [19] = P. berghei load reduction in hepatocytes – cell-based, HepG2, luciferase luminescence, HepG2 viability, primary screen (AID 624349; in the data active means parasite load remaining mostly below about 12%, no sharp cut-off; inactive means mostly above about 10%;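 further: 100% = mean of DMSO negative control wells on the same plate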); details: P. berghei liver stage in HepG2, luciferase luminescence, concentration not given here; parasite load remaining: stronger effect = lower value; viability: measured here: HepG2 viability without parasites
# [20] = viability loss in pontine glioma line – cell-based, SU-DIPG-XVII, MIPE5.0, CellTiter-Glo, qHTS, dose response (AID 1347060; cut-off not given, nearly all actives have AC50 up to about 26 µM;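 further: cells exposed to compound for 48 hours before viability readout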); details: CellTiter-Glo ATP luminescence
# [21] = viability loss in pontine glioma line – cell-based, SU-DIPG-XIII, MIPE4.0, CellTiter-Glo, qHTS, dose response (AID 1347061; cut-off not given, nearly all actives have AC50 up to about 37 µM;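 further: cells exposed to compound for 48 hours before readout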); details: CellTiter-Glo ATP luminescence
# [22] = viability loss in pontine glioma line – cell-based, SU-DIPG-XIII, MIPE5.0, CellTiter-Glo, qHTS, dose response (AID 1347064; cut-off not given, nearly all actives have AC50 up to about 23 µM;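 further: cells exposed to compound for 48 hours before the viability read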); details: CellTiter-Glo ATP luminescence
# [23] = viability loss in pontine glioma line – cell-based, SU-DIPG-XXV, MIPE5.0, CellTiter-Glo, qHTS, dose response (AID 1347065; cut-off not given, nearly all actives have AC50 up to about 26 µM;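 further: cells exposed to compound for 48 hours before ATP readout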); details: CellTiter-Glo ATP luminescence
# [24] = JHH-DIPG-1 glioma cell viability, MIPE5.0 library, CellTiter-Glo luminescence, qHTS (AID 1347067; cut-off not given, nearly all actives have AC50 up to about 26 µM;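 further: cells exposed to compound for 48 hours before readout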); details: JHH-DIPG-1 glioma viability, CellTiter-Glo ATP luminescence
# [25] = growth inhibition of DIPG cells – cell-based, MIPE5.0 library, qHTS (AID 1347068; cut-off not given, nearly all actives have IC50 up to about 30 µM); details: SU-DIPG-XXV viability
# [26] = MELAS cybrid and Rieske KO viability enhancers – cell-based, MELAS cybrids, Rieske KO mouse fibroblasts, CellTiter-Glo, primary screen (AID 1508586;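 active means mean z-score across replicates of 1.96 or higher in either the MELAS or the Rieske mutant cell line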;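 further: z relative to plate mean and SD of compound and empty wells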); details: low glucose
# [27] = measured here: epithelial PC-3E GFP cell survival
# [28] = measured here: mesenchymal TEM4-18 mCherry cell survival
# [29] = stronger effect = lower value, cell number ratio, induced over uninduced
# [30] = measured here: relative caspase fold change +Dox/-Dox
# [31] = measured here: total cells with miR-34 induction, stronger effect = lower value
# [32] = measured here: total cells without miR-34 induction
# Sequence of Mitogen-activated protein kinase 7 (Homo sapiens) (Q13164 whole entry, looked up, the tested form may be a part): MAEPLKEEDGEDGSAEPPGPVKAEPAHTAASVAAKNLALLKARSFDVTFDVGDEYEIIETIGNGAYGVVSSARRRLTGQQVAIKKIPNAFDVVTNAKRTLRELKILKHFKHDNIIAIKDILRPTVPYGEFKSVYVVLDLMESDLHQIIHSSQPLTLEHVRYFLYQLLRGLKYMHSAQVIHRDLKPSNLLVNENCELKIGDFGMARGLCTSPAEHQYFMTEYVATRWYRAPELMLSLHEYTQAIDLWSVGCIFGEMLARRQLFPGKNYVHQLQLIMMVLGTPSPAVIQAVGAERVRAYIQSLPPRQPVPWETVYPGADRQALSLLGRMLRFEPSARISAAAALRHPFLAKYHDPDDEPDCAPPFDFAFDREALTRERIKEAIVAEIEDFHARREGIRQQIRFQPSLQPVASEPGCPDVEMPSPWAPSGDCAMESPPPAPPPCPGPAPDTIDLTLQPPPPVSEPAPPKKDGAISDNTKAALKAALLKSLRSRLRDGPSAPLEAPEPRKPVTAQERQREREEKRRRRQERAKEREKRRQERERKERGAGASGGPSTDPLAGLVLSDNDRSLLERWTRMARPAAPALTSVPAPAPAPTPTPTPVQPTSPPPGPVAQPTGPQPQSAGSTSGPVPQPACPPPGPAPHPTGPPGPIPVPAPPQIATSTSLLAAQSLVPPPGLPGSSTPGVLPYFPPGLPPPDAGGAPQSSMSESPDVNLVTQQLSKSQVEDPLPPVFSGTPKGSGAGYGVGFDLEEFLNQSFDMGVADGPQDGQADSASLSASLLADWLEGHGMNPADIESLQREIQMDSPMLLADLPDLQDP
structure (smiles),measurement,setting,value
C=C1C(=O)OC(C(=O)O)C1(O)CCCCCCCCC (configuration not stated),red/green cell ratio (normalised),[1],0.96 (inactive)
same,normalised cell number,[1]; [27],1.02
same,normalised cell number,[1]; [28],0.98
O=C(O)c1ccccc1Nc1cccc(OCc2ccc3ccccc3n2)c1,period change,[2],-0.125 h (inactive)
same,inhibition,[3],0% (inactive)
same,fluorescence ratio (interference),[4],1 (inactive)
same,red/green cell ratio (normalised),[1],0.86 (inactive)
same,normalised cell number,[1]; [27],1.35
same,normalised cell number,[1]; [28],1.16
same,remaining activity,[5],112% (inactive)
same,fold change,[6]; [29],0.992 (inactive) and 0.929 (inactive)
same,fold change,[6]; [30],0.944 and 0.452
same,cell count,[6]; [31],9820 and 8230
same,cell count,[6]; [32],9900 and 8860
same,z-score,[7],2.17 (active) and -0.695 (inactive)
COc1cc(O)c2c(=O)c(OC)c(-c3ccc(OC)c(OC)c3)oc2c1,red/green cell ratio (normalised),[1],1.03 (inactive)
same,normalised cell number,[1]; [27],0.82
same,normalised cell number,[1]; [28],0.85
CC1=CO[C@]2(C1=O)[C@H]1C(=O)O[C@]3(C[C@@H]2C)C(C)=CC(=O)O[C@]13O,red/green cell ratio (normalised),[1],0.85 (inactive)
same,normalised cell number,[1]; [27],1.16
same,normalised cell number,[1]; [28],0.99
CCC(CCC(C)[C@H]1CCC2C3CC=C4C[C@@H](OC(C)=O)CC[C@]4(C)C3CC[C@@]21C)C(C)C (some centres not stated),red/green cell ratio (normalised),[1],0.94 (inactive)
same,normalised cell number,[1]; [27],1.1
same,normalised cell number,[1]; [28],1.03
CC(=O)OCC1=C[C@]2(O)CC3=C(CC24O[C@@H]4C1=O)[C@@]1(C)CCCC(C)(C)[C@@H]1CC3 (some centres not stated),red/green cell ratio (normalised),[1],1.02 (inactive)
same,normalised cell number,[1]; [27],0.93
same,normalised cell number,[1]; [28],0.94
COc1ccc2oc(-c3ccccc3OC)cc(=O)c2c1,red/green cell ratio (normalised),[1],0.85 (inactive)
same,normalised cell number,[1]; [27],1.16
same,normalised cell number,[1]; [28],0.98
C=CCSC[C@@H](N)C(=O)O,red/green cell ratio (normalised),[1],0.86 (inactive)
same,normalised cell number,[1]; [27],1.23
same,normalised cell number,[1]; [28],1.06
COc1c(N2CC[C@@H](CN)C2)c(F)cc2c(=O)c(C(=O)O)cn(CCCCN3C(=O)c4ccccc4C3=O)c12,red/green cell ratio (normalised),[1],1 (inactive)
same,normalised cell number,[1]; [27],1.09
same,normalised cell number,[1]; [28],1.09
C/C=C/CC(C)C(O)C1C(=O)NC(CC)C(=O)N(C)CC(=O)N(C)C(CC(C)C)C(=O)NC(C(C)C)C(=O)N(C)C(CC(C)C)C(=O)NC(C)C(=O)NC(C)C(=O)N(C)C(CC(C)C)C(=O)N(C)C(CC(C)C)C(=O)N(C)C(C(C)C)C(=O)N1C (configuration not stated),score,[8],1.51
same,rescue above control,[9],1.62
same,cytochrome c release ratio,[10],0.93
same,inhibition of aggregation,[11],77.8%
same,glutamate uptake change,[12],-28.6%
same,aggregation suppression score,[13],1.73
same,period change,[2],-0.005 h (inactive)
same,fluorescence ratio (interference),[4],0.9 (inactive)
same,red/green cell ratio (normalised),[1],0.77 (inactive)
same,normalised cell number,[1]; [27],0.27
same,normalised cell number,[1]; [28],0.21
same,remaining activity,[5],111% (inactive)
same,fold change,[6]; [29],1.04 (inactive) and 1.06 (inactive) and 0.898 (inactive)
same,fold change,[6]; [30],1.1 and 0.674 and 2.07
same,fold fluorescence,[14],18.1 [at 41.6 µM] (inactive)
CC(=O)O[C@H]1CC[C@@]2(C)C(CC[C@]3(C)C2CC=C2C4CC(C)(C)CC[C@]4(C)CC[C@]23C)C1(C)C (some centres not stated),red/green cell ratio (normalised),[1],1.1 (inactive)
same,normalised cell number,[1]; [27],1.04
same,normalised cell number,[1]; [28],1.15
CC(C)=CCC/C(C)=C/CC/C(C)=C/CC/C(C)=C/CC/C(C)=C/CC/C(C)=C/CC/C(C)=C/CC/C(C)=C/CC/C(C)=C/CO,red/green cell ratio (normalised),[1],1.11 (inactive)
same,normalised cell number,[1]; [27],0.97
same,normalised cell number,[1]; [28],1.07
same,outcome,[15],inactive
same,outcome,[16],inactive
same,outcome,[17],inactive
same,luciferase signal,[18],20 AU (inactive)
Cc1coc2c1C(=O)C(=O)c1c-2ccc2c1CCCC2(C)C,parasite load remaining,[19],23.1% (inactive)
same,viability,[19],97.5%
same,red/green cell ratio (normalised),[1],1.04 (inactive)
same,normalised cell number,[1]; [27],0.67
same,normalised cell number,[1]; [28],0.7
same,AC50,[20],5.9 µM (active)
same,outcome,[21],inactive
same,AC50,[16],3.32 µM (active)
same,AC50,[22],5.9 µM (active)
same,AC50,[23],16.6 µM (active)
same,AC50,[24],7.42 µM (active)
same,outcome,[25],inactive
same,fold change,[6]; [29],1.17 (inactive) and 1.16 (inactive) and 1.64 (inactive)
same,fold change,[6]; [30],1.11 and 0.52 and 0.868
same,cell count,[6]; [31],934 and 1820 and 2140
same,cell count,[6]; [32],800 and 1570 and 1300
same,fold fluorescence,[14],3.12 [at 169.9 µM] (inactive)
same,z-score,"[26]; MELAS cybrid survival, CellTiter-Glo 48 h, stronger effect = higher value",0.593 (inactive) and 0.0182 (inactive)
same,z-score,"[26]; Rieske KO mouse fibroblast survival, CellTiter-Glo 72 h",0.381 and 0.81
same,luciferase signal,[18],32 AU (inactive)
same,z-score,[7],-1.64 (inactive)
